Structures are written as SMILES. The source made the active and inactive calls.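 The calls were made as follows, unless noted: active = compounds killing one labelled cell type while sparing the other, by normalised counts and ratio limits, not self-fluorescent; inactive = the rest.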

As usually defined, the inhibition is the change of the read-out against control, counted positive when it falls.

For experiment [1], the target named is 6-phosphogluconate dehydrogenase, decarboxylating (Homo sapiens) (UniProt P52209). Briefly: inhibition of human phosphogluconate dehydrogenase – biochemical, recombinant enzyme, NADPH absorbance, primary screen (AID 1159550;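 active = at least 20% inhibition of 6-phosphogluconate dehydrogenase activity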). Particulars: recombinant 6PGD, NADPH absorbance 341 nm; at 10 µM; stronger effect = higher value.
Chain of 6-phosphogluconate dehydrogenase, decarboxylating (Homo sapiens) (P52209 whole entry, looked up): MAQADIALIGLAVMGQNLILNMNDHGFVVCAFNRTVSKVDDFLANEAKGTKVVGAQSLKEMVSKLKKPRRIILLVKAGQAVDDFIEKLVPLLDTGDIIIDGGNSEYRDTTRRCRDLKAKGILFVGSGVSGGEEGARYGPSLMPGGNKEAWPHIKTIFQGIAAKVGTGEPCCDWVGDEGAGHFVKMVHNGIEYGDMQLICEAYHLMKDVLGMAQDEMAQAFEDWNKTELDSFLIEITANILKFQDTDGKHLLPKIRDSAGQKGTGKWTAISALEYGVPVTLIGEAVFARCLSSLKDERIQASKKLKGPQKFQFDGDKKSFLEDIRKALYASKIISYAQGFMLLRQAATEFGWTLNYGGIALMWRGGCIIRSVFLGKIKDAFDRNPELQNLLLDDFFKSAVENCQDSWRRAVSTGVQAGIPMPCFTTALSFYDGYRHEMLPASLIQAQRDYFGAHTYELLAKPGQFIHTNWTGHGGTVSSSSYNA
A short description of experiment [2]: EMT-state selective cytotoxicity in co-culture – imaging, PC-3E GFP, TEM4-18 mCherry, primary screen (AID 1345086).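 As to all read-outs here: cells exposed to compound for 72 h before imaging.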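 As to red/green cell ratio (normalised): normalised mesenchymal count divided by normalised epithelial count so high means epithelial killing.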 Particulars: PC-3E GFP / TEM4-18 mCherry co-culture, imaging cell counts, at 1 µM; for red/green cell ratio (normalised): actives lie on both sides, counts scaled to control wells, 1 = unselective.
Experiment [3] addresses Mitogen-activated protein kinase 7 (Homo sapiens) (UniProt Q13164). Put plainly: Gal4-ERK5 driven luciferase induction – cell-based, HTS, primary screen (AID 1508626;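 active = luciferase signal above three times the same-plate solvent-only control wells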;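 also: luciferase driven by Gal4-ERK5 fusion binding five Gal4 sites before minimal TATA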). Particulars: HeLa Gal4-ERK5 transactivation, 18 h, at 5 µM, stronger effect = higher value.
[4] abbreviates: measured here: epithelial PC-3E GFP cell survival.
The mark [5] stands for this setting: measured here: mesenchymal TEM4-18 mCherry cell survival.

Chain of Mitogen-activated protein kinase 7 (Homo sapiens) (Q13164 whole entry, looked up, the tested form may be a part): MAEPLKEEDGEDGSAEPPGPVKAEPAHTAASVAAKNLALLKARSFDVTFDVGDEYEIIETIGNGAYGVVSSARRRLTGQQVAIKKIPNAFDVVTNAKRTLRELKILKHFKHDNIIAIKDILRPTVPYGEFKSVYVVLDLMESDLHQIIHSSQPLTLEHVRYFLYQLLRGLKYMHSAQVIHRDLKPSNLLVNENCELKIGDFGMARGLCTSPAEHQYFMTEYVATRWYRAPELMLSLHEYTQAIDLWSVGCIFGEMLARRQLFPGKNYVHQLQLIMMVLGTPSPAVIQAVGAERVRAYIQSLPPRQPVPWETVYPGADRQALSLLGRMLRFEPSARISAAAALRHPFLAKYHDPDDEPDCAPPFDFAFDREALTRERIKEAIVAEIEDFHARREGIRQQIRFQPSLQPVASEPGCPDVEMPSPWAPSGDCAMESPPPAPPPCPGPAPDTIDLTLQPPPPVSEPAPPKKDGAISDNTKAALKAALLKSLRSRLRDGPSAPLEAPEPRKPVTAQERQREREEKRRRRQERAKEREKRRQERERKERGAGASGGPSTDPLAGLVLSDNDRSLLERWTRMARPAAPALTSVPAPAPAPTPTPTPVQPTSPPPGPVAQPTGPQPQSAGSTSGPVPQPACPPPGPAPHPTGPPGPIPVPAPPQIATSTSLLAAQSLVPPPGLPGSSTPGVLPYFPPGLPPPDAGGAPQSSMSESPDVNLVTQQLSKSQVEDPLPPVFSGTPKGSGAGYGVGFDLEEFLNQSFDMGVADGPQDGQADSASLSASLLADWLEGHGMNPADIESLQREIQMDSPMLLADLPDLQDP

Turning to `Cc1cc(O)c(C=O)c2c1C(=O)Oc1c(C)c(O)c3c(c1O2)C(O)OC3=O` (stereo not given), the inhibition in experiment [1] was 7.31% (inactive). Besides, the red/green cell ratio (normalised) in experiment [2] is 0.95 (inactive). The figures for the normalised cell number in experiment [2] (setting [4]) and in experiment [2] (setting [5]) were 1.01 and 0.96, respectively. In experiment [3], the luciferase signal was 136 AU (inactive).

For the molecule `CCCCCC1C(=O)CCC1CC(=O)O` (stereo not given), the inhibition in experiment [1] is -5.33% (inactive). The red/green cell ratio (normalised) in experiment [2] is 0.91 (inactive). Also, the normalised cell number in experiment [2] (setting [4]) and in experiment [2] (setting [5]) was 0.07 in each case. Moreover, in experiment [3], the luciferase signal is 56 AU (inactive).

For `OC[C@H]1O[C@@H](n2cnc3c(NCc4ccco4)ncnc32)[C@H](O)[C@@H]1O`, in experiment [1], the inhibition was 3.79% (inactive). The red/green cell ratio (normalised) in experiment [2] was 1.48 (inactive). Further, the values for the normalised cell number in experiment [2] (setting [4]) and in experiment [2] (setting [5]) were 0.37 and 0.55, respectively. Moreover, in experiment [3], the luciferase signal is 40 AU (inactive).

With `COc1c2ccoc2cc2oc(C)cc(=O)c12`, the inhibition in experiment [1] is 12.5% (inactive). Besides, the red/green cell ratio (normalised) in experiment [2] was 0.91 (inactive). Also, the normalised cell number in experiment [2] (setting [4]) was determined as 1.19; in experiment [2] (setting [5]), 1.08. Also, the luciferase signal in experiment [3] is 52 AU (inactive).

As to `S=c1[nH]c2ccccc2s1`, the inhibition in experiment [1] was -1.67% (inactive). Besides, in experiment [2], the red/green cell ratio (normalised) was 0.97 (inactive). Further, the values for the normalised cell number in experiment [2] (setting [4]) and in experiment [2] (setting [5]) were 1.13 and 1.09, respectively. In experiment [3], the luciferase signal is 48 AU (inactive).

Take `O=c1cc(-c2ccc(O)cc2)oc2cc(O[C@@H]3O[C@H](CO)[C@@H](O)[C@H](O)[C@H]3O[C@@H]3OC[C@](O)(CO)[C@H]3O)cc(O)c12`: in experiment [1], the inhibition was -39.6% (inactive). In addition, the red/green cell ratio (normalised) in experiment [2] was 0.8 (inactive). The normalised cell number stood at 1.3 in experiment [2] (setting [4]) and 1.03 in experiment [2] (setting [5]). In experiment [3], the luciferase signal is 196 AU (active).

As to `O=C1C=CC2=C3c4cc(O)c(O)cc4CC3(O)COC2=C1O` (stereo not given), the inhibition in experiment [1] was 27.6% (active). Further, the red/green cell ratio (normalised) in experiment [2] is 0.83 (inactive). Further, the normalised cell number stood at 1.07 in experiment [2] (setting [4]) and 0.89 in experiment [2] (setting [5]). Moreover, in experiment [3], the luciferase signal is 32 AU (inactive).

Consider `COc1cc(-c2coc3cc(OC)c(OC)c(OC)c3c2=O)cc(OC)c1OC`, for which the inhibition in experiment [1] is 12.5% (inactive). Further, in experiment [2], the red/green cell ratio (normalised) is 1.13 (inactive). The normalised cell number in experiment [2] (setting [4]) stood at 0.98; in experiment [2] (setting [5]), 1.1. For the same molecule, the luciferase signal in experiment [3] is 100 AU (inactive).

With `COc1ccc([C@H]2Oc3cc(OC)cc(OC)c3C[C@H]2O)cc1`, the inhibition in experiment [1] was -0.838% (inactive). For the same molecule, the red/green cell ratio (normalised) in experiment [2] is 0.79 (inactive). Moreover, the normalised cell number was 1.04 in experiment [2] (setting [4]) and 0.82 in experiment [2] (setting [5]). In experiment [3], the luciferase signal is 84 AU (inactive).

On to `CC1(C)C=Cc2cc3ccc(=O)oc3cc2O1`, for which the inhibition in experiment [1] is 5.11% (inactive). The red/green cell ratio (normalised) in experiment [2] is 0.99 (inactive). Also, the normalised cell number in experiment [2] (setting [4]) came out at 1.07; in experiment [2] (setting [5]), 1.05. Also, the luciferase signal in experiment [3] was 56 AU (inactive).

As to `COc1ccc2c(c1)OCC(Cc1ccc(OC)c(OC(C)=O)c1)C2=O` (stereo not given), the inhibition in experiment [1] is 2.88% (inactive). In experiment [2], the red/green cell ratio (normalised) was 0.86 (inactive). Besides, the normalised cell number came out at 0.47 in experiment [2] (setting [4]) and 0.4 in experiment [2] (setting [5]). Further, the luciferase signal in experiment [3] is 80 AU (inactive).

For `CCNC(=O)CC[C@H](N)C(=O)O`, the inhibition in experiment [1] was 3.3% (inactive). Moreover, the red/green cell ratio (normalised) in experiment [2] is 0.97 (inactive). In addition, the normalised cell number in experiment [2] (setting [4]) worked out at 1.09; in experiment [2] (setting [5]), 1.06. In addition, in experiment [3], the luciferase signal was 164 AU (inactive).

For `NC(C(=O)O)C(O)C(=O)O` (stereo not given), the inhibition in experiment [1] was 17.7% (inactive). In experiment [2], the red/green cell ratio (normalised) was 1.01 (inactive). The normalised cell number in experiment [2] (setting [4]) came out at 1.05; in experiment [2] (setting [5]), 1.06. For the same molecule, the luciferase signal in experiment [3] is 260 AU (active).

For `CCC(C(N)=O)c1ccccc1` (stereo not given), in experiment [1], the inhibition was -20.8% (inactive). Moreover, the red/green cell ratio (normalised) in experiment [2] is 0.96 (inactive). The normalised cell number in experiment [2] (setting [4]) stood at 1.17; in experiment [2] (setting [5]), 1.12. Moreover, in experiment [3], the luciferase signal was 68 AU (inactive).

For the molecule `COc1ccc(-c2oc3ccccc3c(=O)c2O)cc1OC`, in experiment [1], the inhibition was 8.6% (inactive). For the same molecule, the red/green cell ratio (normalised) in experiment [2] is 0.86 (inactive). Moreover, the normalised cell number in experiment [2] (setting [4]) amounted to 1.06; in experiment [2] (setting [5]), 0.91. Moreover, the luciferase signal in experiment [3] was 52 AU (inactive).

`CC(C)c1ccc2c(c1)CCC1[C@](C)(CN)CCC[C@]21C` (stereo not given in full): the inhibition in experiment [1] is 0.884% (inactive). Besides, in experiment [2], the red/green cell ratio (normalised) is 0.87 (inactive). The normalised cell number was determined as 0.95 in experiment [2] (setting [4]) and 0.83 in experiment [2] (setting [5]). Further, the luciferase signal in experiment [3] is 48 AU (inactive).

With `O=c1c(-c2cc(O)c(O)c(O)c2)coc2cc(O)c(O)c(O)c12`, in experiment [1], the inhibition was 29.2% (active). For the same molecule, in experiment [2], the red/green cell ratio (normalised) was 0.99 (inactive). The normalised cell number amounted to 1.01 in experiment [2] (setting [4]) and 1 in experiment [2] (setting [5]). Further, the luciferase signal in experiment [3] is 220 AU (active).

On to `CCCCCC(=O)Cc1cc(O)cc(O)c1C(=O)Oc1cc(CC(=O)CCCCC)c(C(=O)O)c(OC)c1`, for which the inhibition in experiment [1] was 6.8% (inactive). Further, the red/green cell ratio (normalised) in experiment [2] was 1.08 (inactive). Also, the figures for the normalised cell number in experiment [2] (setting [4]) and in experiment [2] (setting [5]) were 0.95 and 1.03, respectively. In experiment [3], the luciferase signal was 160 AU (inactive).

Turning to `O=C(O)CCCCCCCCCCCCC1C=CCC1` (stereo not given), the inhibition in experiment [1] is -14% (inactive). In experiment [2], the red/green cell ratio (normalised) was 1 (inactive). Besides, the normalised cell number in experiment [2] (setting [4]) and in experiment [2] (setting [5]) was 1.02 each time. Also, the luciferase signal in experiment [3] is 20 AU (inactive).

For the molecule `COc1cc2c(cc1OC)C(=O)OC2`, the inhibition in experiment [1] was 7.46% (inactive). Further, in experiment [2], the red/green cell ratio (normalised) is 0.97 (inactive). In addition, the normalised cell number in experiment [2] (setting [4]) was determined as 0.96; in experiment [2] (setting [5]), 0.94. Besides, in experiment [3], the luciferase signal was 160 AU (inactive).

As to `CC1(C)CC23C(=O)CCC(O)C2(C)CCC13` (stereo not given), the inhibition in experiment [1] was -0.3% (inactive). Further, in experiment [2], the red/green cell ratio (normalised) is 1 (inactive). Also, the normalised cell number in experiment [2] (setting [4]) and in experiment [2] (setting [5]) was 1.11 in each case. Further, the luciferase signal in experiment [3] was 72 AU (inactive).

For `COC(=O)[C@@]1(C)CCC[C@]2(C)c3ccc(O)c(C(C)C)c3CCC12` (stereo not given in full), in experiment [1], the inhibition was -0.875% (inactive). The red/green cell ratio (normalised) in experiment [2] is 1.1 (inactive). In addition, the normalised cell number in experiment [2] (setting [4]) came to 0.97; in experiment [2] (setting [5]), 1.07. Moreover, in experiment [3], the luciferase signal is 52 AU (inactive).

For `CC(C)=CCC/C(C)=C/CC/C(C)=C/CO`, the inhibition in experiment [1] is 1.99% (inactive). The red/green cell ratio (normalised) in experiment [2] was 0.89 (inactive). The normalised cell number in experiment [2] (setting [4]) worked out at 1.03; in experiment [2] (setting [5]) it was 0.91. Also, the luciferase signal in experiment [3] was 88 AU (inactive).

For `CC(=O)OC1CCC23CC1(C)CCC2C(C)(C)CC3OC(C)=O` (stereo not given), the inhibition in experiment [1] is -1.38% (inactive). The red/green cell ratio (normalised) in experiment [2] was 1.04 (inactive). Further, the values for the normalised cell number in experiment [2] (setting [4]) and in experiment [2] (setting [5]) were 1.07 and 1.11, respectively. The luciferase signal in experiment [3] is 80 AU (inactive).

As to `COc1c(CC(=O)c2cc3c(cc2O)OC(C)(C)C(O)C3)ccc2c1C=CC(C)(C)O2` (stereo not given), the inhibition in experiment [1] was 5.33% (inactive). The red/green cell ratio (normalised) in experiment [2] was 0.66 (inactive). Moreover, the normalised cell number in experiment [2] (setting [4]) was 1.48; in experiment [2] (setting [5]), 0.97. In experiment [3], the luciferase signal was 40 AU (inactive).

For the origin of these results see PubChem BioAssay.
